According to PubChem BioAssay:
A number with no mark means an inactive call. Active and inactive are the calls of the source.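 Rule for the calls, unless noted: active = mean inhibition above 46.5%, the solvent-only control mean plus 3 SD; inactive = the rest.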

How the values were obtained:
[1] = system: transactivating tegument protein VP16 (Human herpesvirus 1); assay: VP16 transactivation reporter inhibitors, counter-screen for SRC2 inhibitor project, cell-based, luminescence, single concentration (AID 652007; in the data active = inhibition above about 36%); details: cell-based VP16 transactivation luciferase reporter, at 8.9 µM, stronger effect = higher value
[2] = target: Nuclear receptor coactivator 2 (Homo sapiens) (UniProt Q15596); assay: SRC2 coactivator transcriptional activity inhibitors, confirmation, cell-based, luminescence, HEK293, triplicate (AID 652008); details: HEK293 GAL4-SRC2 luciferase reporter, at 8.9 µM, stronger effect = higher value;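 note: 0% = DMSO-treated cells and 100% = Gossypol at 36 µM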
Chain of Nuclear receptor coactivator 2 (Homo sapiens) (Q15596 whole entry, looked up, the tested form may be a part): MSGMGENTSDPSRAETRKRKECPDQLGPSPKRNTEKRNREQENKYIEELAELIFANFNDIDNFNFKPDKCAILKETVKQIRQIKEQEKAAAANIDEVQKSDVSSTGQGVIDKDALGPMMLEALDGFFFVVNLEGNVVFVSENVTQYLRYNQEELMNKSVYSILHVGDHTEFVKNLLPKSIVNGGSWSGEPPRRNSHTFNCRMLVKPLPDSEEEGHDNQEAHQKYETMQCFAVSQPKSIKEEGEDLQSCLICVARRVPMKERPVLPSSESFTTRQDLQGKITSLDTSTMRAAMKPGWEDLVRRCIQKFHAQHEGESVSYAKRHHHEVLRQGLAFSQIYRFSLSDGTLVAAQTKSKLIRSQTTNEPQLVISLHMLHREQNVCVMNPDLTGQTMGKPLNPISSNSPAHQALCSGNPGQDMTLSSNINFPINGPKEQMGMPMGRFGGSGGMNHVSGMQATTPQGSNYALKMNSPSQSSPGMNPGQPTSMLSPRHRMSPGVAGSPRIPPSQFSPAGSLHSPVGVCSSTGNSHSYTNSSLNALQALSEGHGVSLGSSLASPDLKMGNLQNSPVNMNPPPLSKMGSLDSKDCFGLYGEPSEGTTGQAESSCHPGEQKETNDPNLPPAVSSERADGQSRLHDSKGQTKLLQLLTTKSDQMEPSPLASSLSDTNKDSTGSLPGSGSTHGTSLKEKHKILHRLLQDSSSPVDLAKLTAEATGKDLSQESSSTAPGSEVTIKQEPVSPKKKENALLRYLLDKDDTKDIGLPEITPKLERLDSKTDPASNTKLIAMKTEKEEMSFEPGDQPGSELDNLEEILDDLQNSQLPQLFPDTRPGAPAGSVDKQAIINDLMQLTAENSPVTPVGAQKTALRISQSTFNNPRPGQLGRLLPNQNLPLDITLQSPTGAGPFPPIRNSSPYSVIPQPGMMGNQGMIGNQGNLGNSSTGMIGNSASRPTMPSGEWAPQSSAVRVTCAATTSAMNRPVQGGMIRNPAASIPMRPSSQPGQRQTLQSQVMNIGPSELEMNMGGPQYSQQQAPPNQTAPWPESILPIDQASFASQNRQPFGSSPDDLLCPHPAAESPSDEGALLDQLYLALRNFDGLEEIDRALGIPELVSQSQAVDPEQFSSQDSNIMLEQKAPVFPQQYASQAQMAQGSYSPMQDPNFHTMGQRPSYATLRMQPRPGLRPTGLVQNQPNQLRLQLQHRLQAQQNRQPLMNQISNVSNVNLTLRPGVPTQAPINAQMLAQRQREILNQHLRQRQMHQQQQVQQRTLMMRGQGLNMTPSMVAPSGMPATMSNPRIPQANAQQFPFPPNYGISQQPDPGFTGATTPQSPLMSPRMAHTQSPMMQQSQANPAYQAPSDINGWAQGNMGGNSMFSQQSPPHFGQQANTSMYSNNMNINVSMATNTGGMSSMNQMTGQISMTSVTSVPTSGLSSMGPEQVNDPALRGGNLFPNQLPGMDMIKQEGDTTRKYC

SMILES	inhibition [1]	inhibition [2]
CC1CCc2nc(NC(=O)c3ccco3)sc2C1 (configuration not stated)	-23.2%	11.1%
CCn1nc(NS(=O)(=O)c2ccc([N+](=O)[O-])cc2)c2cc3ccc(C)cc3nc21	10.1%	-26.1%
O=C(O)c1ccccc1C(=O)Nc1ccc(Oc2ccc3ccccc3c2)cc1	36.4% (active)	28%
Cc1ccc(CN2CCC(C(=O)Nc3ccc(Oc4cccnc4)cc3)CC2)cc1	7.59%	-0.58%
O=C1C(N2CCOCC2)=C(n2nnc3ccccc32)C(=O)c2ccccc21	43.9% (active)	34.6%
CCOc1ccc(-c2nc(CSCC(=O)NC3CCN(Cc4ccccc4)CC3)c(C)o2)cc1	8.65%	19.7%
COc1ccc(S(=O)(=O)N/N=C\c2ccc3c(c2)OCO3)c(OC)c1	10.4%	34.9%
CN(c1ccc(F)cc1)S(=O)(=O)c1ccc(Cl)c(C(=O)Nc2ccncc2)c1	-3.83%	26.5%
Nc1nonc1-n1nnc(C(=O)N/N=C/c2ccccc2Br)c1CN1CCCC1	-7.5%	-12.4%
CCNC(=O)NC(=O)COC(=O)CCCSc1nc2ccccc2s1	5%	24.9%
COc1ccc(/C=C2/SC(=S)N(CCCC(=O)N3CCN(C)CC3)C2=O)cc1	8.95%	2.01%
CC(=O)Nc1cccc(NC(=O)CSc2nc(C3CC3)nc3ccccc23)c1	-2.73%	27.2%
Cc1nc([N+](=O)[O-])c(Sc2nc3ccc([N+](=O)[O-])cc3[nH]2)n1Cc1ccccc1	-6.71%	46.7% (active)
COc1cccc(NC(=O)N2CCc3nc(Nc4ccc(C(C)C)cc4)ncc3C2)c1	-73.3%	7.35%
COc1ccc2nc(-c3ccc(N)cc3)[nH]c2c1	-62.2%	49.5% (active)
COc1ccc(CCNc2ncnc3cc(OC)c(OC)cc23)cc1OC	0.49%	16.4%
COc1ccc(CN=C(Nc2ccccc2)SC2CC(=O)NC2=O)cc1 (configuration not stated)	-5.45%	-13.2%
CCOC(=O)[C@]12CCCC=C1N(Cc1cccc3ccccc13)C(=O)[C@H](CC(=O)N1CCOCC1)C2	-7.43%	-11%
CC(C)=C1C2CCC1C1C(=O)N(c3nccs3)C(=O)C21 (configuration not stated)	12.1%	6.16%
CN(C)c1ccc(CCc2ccc(N)cc2)cc1	12.3%	57.2% (active)
CCN(CC)c1ccc(/C=N/Nc2nn[nH]n2)cc1	-13.6%	43.4%
CC(C)N(Cc1ccccc1)C(=S)NCc1ccccc1	-3.69%	-6.45%
NC1=NC(=O)/C(=C\c2cccnc2)S1	-14.6%	35.6%
Cc1nn(-c2ccccc2)c(N2CCCC2)c1/C=N/NC(=O)c1cccc(S(=O)(=O)Nc2ccc(Cl)cc2)c1	-8.85%	-16.7%

SMILES	inhibition [1]	inhibition [2]
Nc1ccc(-c2cc3ccccc3c(=O)o2)cc1	-7.3%	79.1% (active)
Cc1c(CCC(=O)O)c(=O)oc2cc(OCc3ccccc3Br)ccc12	19.4%	20.1%
CC(C)[C@H](NC(=O)[C@@H]1Cc2ccccc2CN1)C(=O)Nc1ccc2c(c1)OCCO2	-21%	-29.4%
O=C(N/N=C/c1ccc([N+](=O)[O-])o1)c1cc2ccccc2o1	21.6%	56.4% (active)
C[C@@H]1C[C@@H]2O[C@H]2CCCCC(=O)Cc2cc(O)cc(O)c2C(=O)O1	53.1% (active)	28.7%
O=C(NCc1cccnc1)c1cc(Sc2ccc(F)cc2F)nc2ccccc12	3%	16.4%
Cc1ccc(CC2C(=O)N(c3cc(C)ccc3C)C(=O)C2C)cc1 (configuration not stated)	0.03%	9.44%
O=C(NCCc1ccccc1)C(c1cccs1)N(C(=O)CCl)c1ccc(Cl)cc1 (configuration not stated)	22.9%	52.8% (active)
CCCCCC(=O)N1CC2(CC(c3cccc(NC(=O)COc4ccc(Cl)cc4)c3)=NO2)C[C@@H]1C(N)=O (some centres not stated)	-7.91%	-5.91%
O=C(NCc1cccnc1)/C(=C\c1ccc(-c2ccc(Cl)c(Cl)c2)o1)S(=O)(=O)c1ccccc1	75.3% (active)	66.9% (active)
CC1(C)CC(=O)C/C(=N/Nc2nc3ccccc3s2)C1	-61.5%	-13.5%
[2H]C(CCOS(N)(=O)=O)c1ccc(C(C)(C)C)cc1 (configuration not stated)	13.7%	41.4%
CCOc1ccccc1OCCCCOc1ccccc1F	-9.29%	-12.6%
COc1ccc(NC(=O)NCc2ccccc2F)cc1OC	-0.66%	-17.2%
Nc1ncc([N+](=O)[O-])c(Oc2ccccc2F)n1	-7%	-16.8%
CCOc1ccc(-n2c(C)nc3cc(C(=O)NCC4CCCO4)ccc32)cc1 (configuration not stated)	-16.6%	-3.58%
Nc1ccc(OC(=O)Nc2ccc(O)cc2)cc1	31.8%	73.7% (active)
COc1ccccc1/C=C/C(=O)c1cc(Br)ccc1OC(=O)c1ccco1	-1.7%	-2.06%
Cc1nc(=O)c(-c2ccccc2)c(C)n1-c1ccccc1Cl	-4.06%	-36.8%
CCN(CC)c1ccc(/C=C/c2cc(-c3ccccc3)c3ccccc3n2)cc1	-11.2%	-13.1%
CN(C)CCCN(C(=O)CCOc1ccccc1)c1nc2c(F)cccc2s1	-2.69%	20.6%
Cc1nc(N/N=C/c2ccccn2)sc1C	29.8%	60.2% (active)
CCCCc1ccc(S(=O)(=O)N/N=C(/C)c2ccncc2)cc1	30.5%	68.7% (active)
CCn1c(C2CCN(S(=O)(=O)c3ccc(OC)cc3)CC2)n[nH]c1=S	-1.12%	-16.9%

SMILES	inhibition [1]	inhibition [2]
CCOC(=O)c1ccc(-c2ccc(N3C(c4cccc(OC)c4)=Cc4ccc(F)cc4C3CC(C)=O)cc2)cc1F (configuration not stated)	-0.77%	21.3%
COCCNC(=O)/C(C#N)=C/c1cc(C(C)C)c(OC)cc1C	-4.35%	16.8%
CCOC(=O)c1c(NC(=O)c2cnn3c2NC(c2cccc(OC)c2)CC3C(F)(F)F)sc2c1CCCC2 (configuration not stated)	16.7%	-21.9%
Fc1ccc(CNC2CCN(Cc3ccccc3)CC2)cc1	7.5%	-3.44%
COc1ccc(-c2nc(-c3ccccc3)no2)c(OC)c1	3.43%	53.8% (active)
O=C(O)COc1ccccc1/C=N/NC(=O)Cc1csc(Nc2cccc(C(F)(F)F)c2)n1	-15.7%	-14.6%
Cc1cc(C)cc(NC(=O)Nc2cc(S(=O)(=O)N(C)C)ccc2C)c1	-9.93%	-21.3%
COc1ccc(S(=O)(=O)N2CCCCCC2)cc1C(=O)NCc1ccco1	-3.91%	1.95%
COc1ccc(-c2nnn(CC(=O)N(Cc3cccs3)C(C)C(=O)NCCC(C)C)n2)cc1OC (configuration not stated)	-10.9%	9.41%
CC(C)(C)c1ccc(OCC(O)CSc2ncn[nH]2)cc1 (configuration not stated)	0.7%	14.2%
O=[N+]([O-])c1cccc(NC(=S)Nc2nc(-c3ccc(Cl)cc3Cl)cs2)c1	-15.8%	9.75%
CCC(C)[C@H](NC(=O)C1CC(=O)N(c2ccc(OC)cc2)C1)C(=O)N1CCCCC1 (some centres not stated)	6.37%	10.3%
Cc1ccc(NC(=O)C2(C)CCN2C(=O)CC(c2ccccc2)c2ccccc2)cc1 (configuration not stated)	-6.43%	-7.67%
Nc1ccc(C(=O)n2c3ccccc3c3ccccc32)cc1	20.2%	17.5%
N#CC1CCCc2c1[nH]c1ccc([N+](=O)[O-])cc21 (configuration not stated)	-27%	-16.7%
O=C(CSc1nc2nc(-c3cccs3)cc(C(F)(F)F)c2c(=O)[nH]1)C(F)(F)F	-28.3%	10%
CCOC(=O)COc1ccc(S(=O)(=O)N2CCN(c3ccc(OC)cc3)CC2)cc1	3.67%	-1.53%
O=C(c1ccc(CS(=O)Cc2ccc(Cl)cc2)o1)N1CCN(c2ccccn2)CC1 (configuration not stated)	-9.03%	-6.91%
CCOc1ccc(-c2cc(CCCC(=O)NCCc3ccccc3)no2)cc1	6.55%	44.9%
COc1ccc(C(=O)N/N=C\c2coc3ccc(Cl)cc3c2=O)cc1	3.52%	5.31%
CCCC1=Nc2cc(C(=O)NCCCOCC)ccc2Sc2ccccc21	-2.83%	15.5%
COC(=O)[C@H]1[C@@H](O)[C@@]2(O)c3c(OC)cc(OC)cc3O[C@@]2(c2ccc(OC)cc2)[C@@H]1c1ccc(F)cc1	32.4%	51.4% (active)
Cc1nc([N+](=O)[O-])c(Br)n1Cc1ccccc1	3.69%	11.9%
